Molecules are shown by their SMILES. Values joined by “and” are separate entries in the source; they are usually repeats but may differ in a detail not shown here. Equal values may be shown once. Inconclusive results are not listed. Active and inactive are the calls of the source. The calls were made as follows: active = hit-call score of the fitted dose curve at least 0.9, where 1 is the maximum; inconclusive = response in the unintended direction; inactive = score below 0.9.

This experiment can be described thus: ATG_XTT_Cytotoxicity: Cytotoxicity Assessment in the Attagene TRANS-FACTORIAL HepG2 Assay (AID 2283584).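 As to AC50: cells exposed to compound for 24 h before reading; active means loss of viability signal versus DMSO baseline.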 How it is done:
ATG_XTT_Cytotoxicity is a cell-based, single-readout assay that uses HepG2, a human liver cell line, with measurements taken at 24 hours after chemical dosing in a 24-well plate.ATG_XTT_Cytotoxicity is one of one assay component(s) measured or calculated from the ATG_XTT_Cytotoxicity assay. It is designed to make measurements of cell number, a form of viability reporter, as detected with […] signals by XTT cytotoxicity assay technology.Data from the assay component ATG_XTT_Cytotoxicity was analyzed into 1 assay endpoint. This assay endpoint, ATG_XTT_Cytotoxicity, was analyzed in the positive analysis fitting direction relative to DMSO as the negative control and baseline of activity. Using a type of viability reporter, loss-of-signal activity can be used to understand changes in the viability. Furthermore, this assay endpoint can be referred to as a primary readout, because the performed assay has only produced 1 assay endpoint. To generalize the intended target to other relatable targets, this assay endpoint is annotated to the cell cycle intended target family, where the subfamily is cytotoxicity.
Human liver HepG2 cells are transiently transfected with multiple reporter transcription units (MRTUs) in 6-well plates using FuGene 6 reagent (Roche; 3 ml FuGene/1 mg DNA). The MRTU constructs are regulated by a cis-regulating element (promoter). […] A major difference between the CIS and TRANS system is that in CIS activities of endogenous TFs are measured, whereas the TRANS assay evaluates changes in activities of exogenous, chimeric NR-Gal4 proteins. […] At the end of 24 hour incubation, total RNA was isolated using TriZol reagent (Invitrogen). The isolated RNA is then reverse-transcribed using oligo(dT) primer and Mo-MLV reverse transcriptase (Invitrogen) with DNAse I (Ambion) treatment for 30 min. The one-tenth of the produced cDNA was amplified by PCR using Taq DNA polymerase (Invitrogen) and two reporter sequence-specific primers. The PCR products were fluorescently labeled by primer extension with 6-arboxyfluorescein (6-FAM) 5'-labeled reporter sequence-specific primer (2 min at 95 C, 20 s at 68 C and 10 min at 72 C) and these products were digested with 5U of HpaI (New England Biolabs) for 2h at 37 C. The fragments were purified using Qiaquick PCR columns (Qiagen), analyzed on an ABI 3130xL genetic analyzer (Applied Biosystems) with peak positions identified by using a set of X-rhodamine (ROX)-labeled MapMarker1000 molecular weight standards (BioVentures). The raw capillary electrophoresis data was processed using Attagraph software (Attagene).
Regarding `CO[Si](C)(OC)c1ccccc1`, the call was inactive.

As for `CN(CCOc1ccc(CC2SC(=O)NC2=O)cc1)c1ccccn1` (stereo not given), the call was inactive.

As to `CC(C=O)Cc1ccc(C(C)C)cc1` (stereo not given), the call was inactive.

In the case of `O=Cc1ccc(F)cc1`, the outcome was inactive.

In the case of `N#Cc1ccccc1`, the outcome was inactive.

In the case of `Clc1cccc(Cl)n1`, the compound was classed as inactive.

Regarding `CC1(C)C(=O)N(Br)C(=O)N1Cl`, the outcome was inactive.

In the case of `OC[C@H]1O[C@H](O[C@]2(CCl)O[C@H](CCl)[C@@H](O)[C@@H]2O)[C@H](O)[C@@H](O)[C@H]1Cl`, the result was inactive.

Consider `COC(=O)C1=C(C)NC(C)=C(C(=O)OCCN(C)Cc2ccccc2)C1c1cccc([N+](=O)[O-])c1` (stereo not given), for which the result was inactive.

For `C=COCCOCCOCCOC=C`, the call was inactive.

Regarding `COCCOCCOCCOCCOCCO`, the compound was called inactive.

As to `CNC(=O)Oc1ccc2c(c1)[C@]1(C)CCN(C)[C@@H]1N2C`, the call was inactive.

As for `CC(=O)c1c(C)cc(C(C)(C)C)cc1C`, the compound was called inactive.

As for `CC(C)=CCC/C(C)=C/COC=O`, the compound was called inactive.

As for `CC(C)(N)CO`, the call was inactive.

Regarding `CCCCCC(CO)CCC` (stereo not given), the compound was classed as inactive.

Turning to `CN(C)C(=N)N=C(N)N`, the compound was called inactive.

With `O=c1[nH]nnc2ccccc12`, the call was inactive.

Regarding `OC1C(O)C(O)C(O)C(O)C1O` (stereo not given), the outcome was inactive.

For `CCCCC(CC)COCCC#N` (stereo not given), the outcome was inactive.

Take `CC(C)C1CCC(O)CC1` (stereo not given): the outcome was inactive.

For `O=C1NC(=O)c2ccccc21`, the call was inactive.

In the case of `CCCCCC(=O)OCCc1ccccc1`, the call was inactive.

Consider `COCCCOc1ccnc(CS(=O)c2nc3ccccc3[nH]2)c1C` (stereo not given), for which the compound was classed as inactive.

Consider `Cc1ccc2sc3cccc(C)c3c2c1`, for which the compound was called inactive.

Turning to `CN1Cc2c(N)cccc2C(c2ccccc2)C1` (stereo not given), the outcome was inactive.

With `NCCNCCN`, the outcome was inactive.

The term AC50 denotes the concentration giving half of the maximal activity seen. Consider `CCCCCCCCCCCCCOS(=O)(=O)O`, for which the AC50 was 148 µM (active).

Turning to `O=C(O)c1cn(C2CC2)c2cc(N3CCNCC3)c(F)cc2c1=O`, the result was inactive.

As to `CC(CC(C)(C)C)CC(C)(C)CC(C)(C)C` (stereo not given), the compound was classed as inactive.

Consider `C[C@]12CC[C@H]3[C@@H](CCC4=CC(=O)CC[C@@]43C)[C@@H]1CC[C@@H]2C(=O)CO`, for which the compound was classed as inactive.

`C=CC(=O)OCCOCCOCC`: the compound was called inactive.

For `CC1(C)OC[C@@H]2O[C@@]3(C(=O)O)OC(C)(C)O[C@H]3[C@@H]2O1`, the call was inactive.

`CCCC(=O)OCCC(C)CCC=C(C)C` (stereo not given): the result was inactive.

With `CC1=CCC2C(C1)C2(C)C` (stereo not given), the compound was classed as inactive.

Regarding `CCCc1c(OCCCOc2ccc(OCC(=O)O)cc2)ccc(C(C)=O)c1O`, the compound was called inactive.

On to `CCCCCCCCCCCCN`, for which the AC50 was 68.9 µM (active) and 58.2 µM (active).

For `C[C@H]1C[C@H]2[C@@H]3CCC4=CC(=O)C=C[C@]4(C)[C@@]3(F)[C@@H](O)C[C@]2(C)[C@@]1(O)C(=O)COP(=O)(O)O`, the call was inactive.

Turning to `CCCCCCOC(=O)CCCCC`, the compound was classed as inactive.

Regarding `CCN(CC)c1ccc(C(=C2C=CC(=[N+](CC)CC)C=C2)c2ccc(S(=O)(=O)O)cc2S(=O)(=O)[O-])cc1`, the result was inactive.

Source of the values: PubChem BioAssay (EPA / NIEHS).
